Peg3 promoter = reduces Peg3 promoter-driven luciferase expression in HeLa | inhibition, % at 20 µM | HeLa PEG-Prom luciferase reporter, luminescence, overnight | 360,000 tested, 1.7% active | AID 588405;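 active = inhibition of at least 50% at 20 µM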
HIF-2a inh = inhibitors of HIF-2a. 786-0 RCC cells HIF-2a reporter, luciferase luminescence, overnight. inhibition, % at 18.8 µM. 360,000 tested, 0.72% active;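 active = inhibition of the luminescence signal of 40% or more relative to plate controls, in a single-dose primary screen at 18.75 µM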
TRPM1 prom inh = reduces MITF-dependent TRPM1 promoter luciferase signal. inhibition, % at 12.5 µM. SK-MEL-5 TRPM1 promoter luciferase, 24 h. 330,000 tested, 0.83% active;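 active = mean inhibition across replicates of 60% or more, whatever share of single replicates reaches that level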
CF NFkB block = cystic fibrosis NF-kB activation inhibition; KKLEB NF-kB-GFP reporter, PAF-induced, GFP fluorescence overnight; inhibition, % at 5 µM; 360,000 tested, 0.86% active;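 active = at least 50% inhibition at 5 µM, scaled per plate between neutral and stimulator controls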;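 also: PAF is a Pseudomonas aeruginosa culture filtrate used as stimulus; plate controls were PAF-stimulated DMSO wells for no effect and unstimulated DMSO wells for full effect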
CHOP inh = inhibitors of CHOP induction in ER stress response. CHO-K1 CHOP-promoter luciferase, tunicamycin-induced, 15-18 h. inhibition, % at 10 µM. 220,000 tested, 3.8% active. AID 2732;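 active = compounds that reduced the stress-induced luciferase reporter signal by more than about 70% of percent inhibition, limit read from the data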;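 also: 0% = tunicamycin plus vehicle and 100% = wells without tunicamycin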
KKLEB tox = reduces viability of KKLEB cystic fibrosis airway cells | AID 602141 | activity change (cytotoxicity), % at 5 µM | 360,000 tested, 0.36% active | KKLEB CF airway cells viability, ATPlite luminescence, overnight; hits give low values; cells stimulated with P. aeruginosa culture filtrate;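 active = corrected activity change at or below -50% at 5 µM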
The depositor's hits bear a star; . = no result given. An excerpt weighted towards active compounds, which were near 4.3% of everything screened.

SMILES	Peg3 promoter	HIF-2a inh	TRPM1 prom inh	CF NFkB block	CHOP inh	KKLEB tox
COc1ccccc1-n1cnc2c(c1=O)c1nc3ccccc3nc1n2-c1ccc(C)c(C)c1	15.1	0.3	-15.2	-16.6	84.1*	-0.4
Cc1ccc(OCC(=O)NC(=S)Nc2ccccn2)c(Br)c1	17.0	21.9	23.5	-23.1	.	-17.3
COc1cc(/C=N\NC(=O)CNC(=O)C2COc3ccccc3O2)ccc1O (stereo unspecified)	10.9	1.1	1.1	-0.1	6.6	-0.3
O=C(NCCN1CCOCC1)c1ccc(/C=C2\Sc3ccccc3N(Cc3ccccc3F)C2=O)cc1	59.2*	-6.5	-4.7	46.3	.	-9.8
c1ccc(-c2nc(NC3CCCC3)c3ccccc3n2)cc1	3.0	-1.8	4.2	-1.6	.	0.6
CCOC(=O)CNc1nc(C(C)(C)C)nc2c1nnn2Cc1ccccc1Cl	17.9	-9.8	9.6	16.6	80.8*	-2.7
COc1cc([C@H]2Oc3cc([C@H]4Oc5cc(O)cc(O)c5C(=O)[C@@H]4O)ccc3O[C@@H]2CO)ccc1O	-7.5	0.5	0.3	20.2	.	-1.4
COc1cccc(C2c3c(-c4cc(Cl)c(C)cc4O)n[nH]c3C(=O)N2Cc2cccnc2)c1 (stereo unspecified)	25.0	30.5	-5.9	-10.0	75.3*	10.3
COc1cc(C(C(=O)NC2CCCCC2)N(CCN2CCOCC2)C(=O)C2COc3ccccc3O2)cc(OC)c1OC (stereo unspecified)	21.9	16.0	-9.4	-3.5	10.6	6.5
CSc1ccc2c(c1)N(CCC1CCCCN1C)c1ccccc1S2 (stereo unspecified)	99.1*	-18.6	-5.7	28.6	-2.6	-8.7

Screening results as filed in PubChem BioAssay.
